The structures appear in SMILES notation. Inconclusive results are not listed. Unmarked numbers belong to inactive results. Active and inactive are the calls of the source. Calls follow the shape of the dose curve; as a rule, active = well fitted cell-killing curve with a large enough effect; inconclusive = small, poorly fitted or top-dose-only effect, or effect the other way; inactive = no such curve, though single readings can be large or run the other way.

A short description of assay [1]: Viability qHTS for spleen associated tyrosine kinase inhibitor (SYKi) naive MV4-11 cells (AID 1963823). Also: nearly all actives have a fitted effect of over 40% in size. As to conditions: MV4-11 AML viability, CellTiter-Glo luminescence, 72 h; series mostly up to 45 µM. In outline: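 SYKi-naive MV4-11 AML cells, 500 per well, were exposed to library compounds for 72 hr at 37 C, 5% CO2. Viability was then read by CellTiter-Glo luminescence after 10 min at room temperature.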

Assay [2] is described as follows: Viability qHTS for spleen associated tyrosine kinase inhibitor (SYKi) drug resistant MV4-11 cells (AID 1963824). Also: nearly all actives have a fitted effect of over 35% in size. As to conditions: SYKi-resistant MV4-11 viability, CellTiter-Glo, 72 h; series mostly up to 45 µM. The method, boiled down: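 SYK inhibitor-resistant MV4-11 AML cells, 500 per well, added to predispensed compounds and incubated 72 hr at 37 C, 5% CO2. Viability measured by CellTiter-Glo luminescence after 10 min at room temperature.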
Potency is read from the fitted curve at half-maximal effect.

For `C=C1C[C@]23C[C@H]1CC[C@H]2[C@@]1(C)CCC[C@@]2(C)C(=O)O[C@@H]([C@@H]3O)[C@@H]12`, the Potency result in assay [1] is “inactive”. Also, the Potency in assay [2] is 1430 nM (active).

For the molecule `OC/C=C/c1ccc(O[C@@H]2O[C@H](CO)[C@@H](O)[C@H](O)[C@H]2O)cc1`, the Potency result in assay [1] and in assay [2] was “inactive” each time.

Regarding `C/C(=C\CCC(C)(C)O)CCO[C@@H]1O[C@H](CO[C@@H]2O[C@@H](C)[C@H](O)[C@@H](O)[C@H]2O)[C@@H](O)[C@H](O)[C@H]1O`, the Potency entry in assay [1] and in assay [2] was “inactive” in each case.

Regarding `CC(C)=CCC[C@](C)(O[C@@H]1O[C@H](CO)[C@@H](O)[C@H](O)[C@H]1O)[C@H]1CC[C@]2(C)[C@@H]1[C@H](O)CC1[C@@]3(C)CC[C@H](O)C(C)(C)C3[C@@H](O[C@@H]3O[C@H](CO)[C@@H](O)[C@H](O)[C@H]3O[C@@H]3O[C@@H](C)[C@H](O)[C@@H](O)[C@H]3O)C[C@]12C` (some centres undefined), the viability (% of control) in assay [1] is 90.7% [at 9.25 µM]. For the same molecule, in assay [2], the viability, % of control was 105% [at 9.25 µM].

`CNCc1cc(-c2ccccc2F)n(S(=O)(=O)c2cccnc2)c1`: in assay [1], the Potency result is “inactive”. The Potency in assay [2] was 13000 nM (active).

As for `OCC1OC(Oc2cc(O)cc(/C=C/c3ccc(OC4OC(CO)C(O)C(O)C4O)cc3O)c2)C(O)C(O)C1O` (centres undefined), the Potency entry in assay [1] and in assay [2] was “inactive” each time.

As for `COC(=O)[C@H](Cc1ccc([N+](=O)[O-])cc1)NC(=O)c1cccc2ccccc12`, the Potency was 5800 nM (active) in assay [1] and 4110 nM (active) in assay [2].

As to `O=C(c1cn(Cc2cncn2Cc2ccc(Br)cc2)cc1-c1cccc2ccccc12)N1CCOCC1`, the Potency in assay [1] is 820 nM (active); in assay [2], 1640 nM (active).

On to `CC[C@H](C)[C@@H]([C@@H](CC(=O)N1CCC[C@H]1[C@H](OC)[C@@H](C)C(=O)N[C@@H](Cc1ccccc1)c1nccs1)OC)N(C)C(=O)[C@@H](NC(=O)[C@H](C(C)C)N(C)C)C(C)C`, for which the Potency result in assay [1] and in assay [2] was “inactive” in each case.

Consider `CC1OC(O[C@@H]2[C@H](O)[C@@H](OC3OC(CO)C(O)C(O)C3O)[C@H](OC(=O)[C@]34CCC(C)(C)C[C@H]3C3=CCC5[C@@]6(C)CC[C@H](O[C@@H]7O[C@H](C(=O)O)[C@@H](O)[C@H](O[C@@H]8OC[C@@H](O)[C@H](O)[C@H]8O)[C@H]7O[C@@H]7O[C@H](CO)[C@H](O)[C@H](O)[C@H]7O)[C@@](C)(C=O)C6CC[C@@]5(C)[C@]3(C)C[C@H]4O)O[C@@H]2C)C(O)C(O)C1OC1OCC(O)C(O)C1O` (some centres undefined), for which, in assay [1], the viability (% of control) was 87.4% [at 4.97 µM]. In assay [2], the viability, % of control was 89.9% [at 4.97 µM].

Consider `COc1c2ccoc2nc2c(OC)c(O[C@@H]3O[C@@H](C)[C@H](O)[C@@H](O[C@@H]4O[C@H](CO)[C@@H](O)[C@H](O)[C@H]4O)[C@H]3OC(C)=O)ccc12`, for which the Potency result in assay [1] and in assay [2] was “inactive” throughout.

Regarding `CC(=O)NC1=NN(C(C)=O)C(C)(c2ccccc2)S1` (centres undefined), the Potency in assay [1] is 1840 nM (active); in assay [2], 2590 nM (active).

Turning to `CC1CC(O)CC(C)(C)C1(O)CCO` (centres undefined), the Potency result in assay [1] and in assay [2] was “inactive” each time.

With `CC(C)(O)C1CCC2(C)C3C(O)C4C(C13)C42CO` (centres undefined), the Potency result in assay [1] and in assay [2] was “inactive” each time.

As for `C[S+](CC[C@H](N)C(=O)[O-])C[C@H]1O[C@@H](n2cnc3c(N)ncnc32)[C@H](O)[C@@H]1O` (some centres undefined), the Potency result in assay [1] and in assay [2] was “inactive” each time.

In the case of `CCOC(=O)c1c(C)nn(-c2cccc([N+](=O)[O-])c2)c1C`, the Potency result in assay [1] and in assay [2] was “inactive” in each case.

In the case of `Cc1cc(C)nc(NS(=O)(=O)c2ccc(NC(=S)NC(=O)COc3ccc(Br)cc3Cl)cc2)n1`, the Potency result in assay [1] and in assay [2] was “inactive” in each case.

Regarding `CC(=O)c1ccc2c(c1)[C@H](NC(=O)c1ccc(F)c(Cl)c1)[C@H](O)C(C)(C)O2`, the Potency result in assay [1] and in assay [2] was “inactive” each time.

`COc1cc(CCCO)ccc1O[C@@H]1O[C@H](CO)[C@@H](O)[C@H](O)[C@H]1O`: the Potency result in assay [1] and in assay [2] was “inactive” each time.

`COC(=O)C[C@@H]1C(C(=O)O)=CO[C@@H](O[C@@H]2O[C@H](CO)[C@@H](O)[C@H](O)[C@H]2O)/C1=C\COC(=O)/C=C\c1ccccc1`: the Potency entry in assay [1] and in assay [2] was “inactive” each time.

With `CCC(C)C1NC(=O)C(Cc2ccccc2)NC(=O)C(CCCCCC(=O)C(O)CO)NC(=O)C2CCCCN2C1=O` (centres undefined), the results for the Potency in assay [1] and in assay [2] were 2430 nM (active) and 1930 nM (active), respectively.

Consider `C=CC(C)(CCC=C(C)C)O[C@@H]1O[C@H](CO)[C@@H](O)[C@H](O)[C@H]1O` (some centres undefined), for which the Potency entry in assay [1] and in assay [2] was “inactive” in each case.

Source of the values: PubChem BioAssay (NCATS).
